Screening results from PubChem.
Pf growth 96h – P. falciparum growth inhibition at 96 hour, primary screen for plastid delayed-death inhibitors | P. falciparum luciferase reporter growth, 96 h | Potency, µM (top dose mostly 28.7 µM), most hits filed as inhibitors | 6.9% of 320,000 active
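Plates of compound plus infected erythrocytes (2% hematocrit, 0.05% parasitemia final) incubate 96 hours, 37 C, 5% CO2. Detection reagent added; reduced luminescence from the parasites' luciferase reporter flags inhibition.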
AMA1-RON2 inh – disrupts binding of P. falciparum AMA1 to RON2 | AlphaScreen AMA1-biotinylated RON2 peptide binding | Potency, µM (highest dose often 58.2 µM), usual class: inhibitors | 0.2% of 360,000 active | AID 720542; also: nearly all actives have a fitted effect of over 45% in size
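AMA1 (3D7) with his tag at 25 nM final met compounds first, then biotinylated RON2 peptide at 25 nM; detection used donor plus acceptor beads, 10 µg/mL apiece, read by AlphaScreen after 30 min at room temperature.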
CHX counter – counter-screen hit for Shiga toxin inhibitors, cycloheximide; cell reporter, cycloheximide protein synthesis inhibition counterscreen; max response, %; 12% of 300,000 active; AID 2314; in the data active = max response mostly above about 13%, no sharp cut-off; inactive = mostly below about 14%; also: read at 38.3 µM for the half of the compounds with a filed dose
Pf growth 48h – inhibits P. falciparum growth in the first generation, 48 h | P. falciparum luciferase growth in erythrocytes, 48 h | AID 504832 | Potency, µM (doses to about 28.7 µM), hits mostly inhibitors | 5.9% of 310,000 active
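Parasite viability was followed by luminescence of a genomically integrated firefly luciferase. Cultures held 0.1% parasitemia at 2% hematocrit (final), incubated under 5% CO2 at 37 C.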
HCV inhibitor – blocks hepatitis C virus; Potency, µM (series often up to 41.8 µM), most hits filed as inhibitors; Huh7.5.1 HCVcc-Cre infection, luciferase reporter, 44 h; 3.4% of 340,000 active; AID 651820
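After 44 h co-culture of compound, cells and HCVcc-Cre (~0.5 moi), substrate is added for 15 min at room temperature and luciferase measured over 15 sec. Cells were seeded at 1,000/well and pre-cultured 4 h.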
Shiga inhibitor – inhibitors of Shiga toxin in Vero cells | Vero cells, Shiga toxin protein synthesis inhibition reporter | inhibition, % at 38.7 µM | 9.2% of 290,000 active | AID 2315; in the data active = inhibition mostly above about 28%, no sharp cut-off; inactive = mostly below about 43%
Of the large screens only hits and unclear results are named; the others gave an inactive call; ! = not confirmed by another sample. An excerpt weighted towards active compounds, which were near 21% of everything screened. Unless noted, calls follow the shape of the dose curve; as a rule, active = well fitted curve in the direction sought with a large enough effect; inconclusive = small, poorly fitted or top-dose-only effect, or another doubt; inactive = no such curve, though single readings can be large; an effect the other way counts as inactive or inconclusive.

CN(C)S(=O)(=O)NC(=O)C1=C(N2CCCC2)COC1=O	HCV inhibitor inconclusive (no result: Pf growth 96h, CHX counter, Pf growth 48h, Shiga inhibitor)
O=C(O)c1ccc(Nc2nc(-c3ccccc3)c3ccccc3n2)cc1	Pf growth 96h inconclusive
CC(C)Cc1nnc(NC(=O)CCN2C(=O)c3ccccc3C2=O)s1	none (no result: Pf growth 48h)
CCn1c(COc2ccccc2C)nc2ccccc21	Pf growth 96h inconclusive, CHX counter 33, HCV inhibitor inconclusive, Shiga inhibitor 39
Cc1cc(=O)oc2cc(OCC(=O)OCC(=O)Nc3ccccc3F)ccc12	none
CCOC(=O)c1c(-c2ccccc2)nnn1-c1nc(OCC)nc(N2CCCCC2)n1	Pf growth 48h inconclusive, HCV inhibitor 6.3µM
COCCN1C(=O)C(=O)/C(=C(/O)c2ccc(S(=O)(=O)N3CCOCC3)cc2)C1c1cccc([N+](=O)[O-])c1 (stereo unspecified)	none
CCOC(=O)c1ccc(N=c2sc(C(=O)OC)cc(=O)n2CCCN2CCOCC2)cc1	Pf growth 96h 4.7µM!, Pf growth 48h inconclusive, HCV inhibitor inconclusive
Cc1ccccc1C(=O)Nc1nnc(-c2ccco2)s1	CHX counter 38, HCV inhibitor 11µM, Shiga inhibitor 69
Cc1[nH]n(-c2ccccc2)c(=O)c1C=NCc1ccncc1	none
NS(=O)(=O)c1ccc(CNc2ccc3ccccc3n2)cc1	Shiga inhibitor 88
CC1(c2ccccc2)CC(C)(C)N2C(=O)Cc3cccc1c32 (stereo unspecified)	Pf growth 48h 15µM
COC1=CC(=O)OC(c2ccc(C(F)(F)F)cc2)C1 (stereo unspecified)	none (no result: Pf growth 96h, CHX counter, Pf growth 48h, HCV inhibitor, Shiga inhibitor)
O=C(CSc1ncccn1)NCc1cccs1	none
ClC1(CNc2ccccc2)CCN(Cc2ccccc2)CC1	none (no result: Pf growth 96h, CHX counter, Pf growth 48h, Shiga inhibitor)
Cc1sc2nc(C3CC3)nc(SCC(=O)N3c4ccccc4CC3C)c2c1C (stereo unspecified)	Pf growth 48h inconclusive, HCV inhibitor 11µM
Cc1cc(C)c(C)c(S(=O)(=O)NCCCn2ccnc2)c1C	Pf growth 96h 6.6µM, Pf growth 48h inconclusive (no result: Shiga inhibitor)
Cc1cc(C)cc(C(=O)OCC(=O)N2CCCCCC2)c1	none (no result: CHX counter, Shiga inhibitor)
COc1ccccc1N=CC1=C(O)CC(c2ccccc2)CC1=O (stereo unspecified)	Pf growth 96h 13µM
CC(Nc1cc(C)cc(C)c1)=[N+](C)CCNS(=O)(=O)c1ccc(Cl)cc1	none
Cc1ccc(OCCn2ccnc2)c(C)c1	none
CCCCCCn1c(=O)c(C(=O)Nc2ccncc2)c(O)c2ccccc21	Pf growth 96h inconclusive, Pf growth 48h 2.9µM (no result: AMA1-RON2 inh)
CCn1ccc2cc(OC)ccc2c1=S	Pf growth 48h inconclusive
CC(C)c1c(C(=O)N/N=C/c2cccc(OCc3ccccc3)c2)nnn1-c1nonc1N	Pf growth 96h inconclusive, HCV inhibitor inconclusive
Cc1cc(C)c2c(c1)-c1c(ssc1=S)C(C)(C)N2C(=O)CN1C(=O)c2ccccc2C1=O	Pf growth 96h inconclusive, HCV inhibitor inconclusive
Cc1ccc(NC(=O)c2cc(F)c(F)cc2Cl)nc1	CHX counter 58, Shiga inhibitor 49
CC(C)Cn1c(=O)c(C(=O)Nc2ccncc2)c(O)c2ccccc21	HCV inhibitor 10µM (no result: Pf growth 96h, CHX counter, Pf growth 48h, Shiga inhibitor)
COc1cc(-c2csc(CCn3nc(C)cc3C)n2)cc(OC)c1OC	Pf growth 48h inconclusive, HCV inhibitor inconclusive
COc1ccc(-c2csc(CCN3N=C(C)CC3=O)n2)cc1	Pf growth 96h inconclusive, Pf growth 48h 4.1µM
Cc1ccc(S(=O)(=O)N(C)C)cc1NC(=O)c1c(-c2c(F)cccc2Cl)noc1C	Pf growth 96h inconclusive, Pf growth 48h 12µM
Cc1ccc(-n2ncc3c(SCc4ccccn4)ncnc32)c(C)c1	Pf growth 96h inconclusive, CHX counter 44, Pf growth 48h inconclusive, HCV inhibitor inconclusive, Shiga inhibitor 110
COc1ccccc1C#Cc1cnc2c(c1)C(=O)N([C@H](C)CO)C[C@@H](C)[C@@H](CN(C)C(=O)c1ccc3c(c1)OCO3)O2	none (no result: Pf growth 96h, CHX counter, Pf growth 48h, HCV inhibitor, Shiga inhibitor)
Nc1cc2c3ccccc3ccc2c2ccccc12	HCV inhibitor inconclusive (no result: Pf growth 96h, CHX counter, Pf growth 48h, Shiga inhibitor)
CC(=O)c1ccc(NC(=O)N2CCN(c3cccc(Cl)c3)CC2)cc1	Pf growth 96h inconclusive, Pf growth 48h 4.7µM, HCV inhibitor 13µM
COc1cccc(NC(=S)Nc2cccnc2)c1	none
Cc1ccccc1Nc1c(F)c(F)c(F)c(F)c1C(=O)O	Pf growth 96h inconclusive
Cc1ccc(NC(=O)C2CC(=O)Nc3ncnn32)c(C)c1 (stereo unspecified)	none
COc1ccc(/C=C/c2ccccc2)cc1[C@H]1[C@@H]2C=CCC[C@@]2(C)C(=O)N1Cc1ccccc1	Pf growth 96h inconclusive, CHX counter 20, Pf growth 48h 10µM, Shiga inhibitor 44
CC(C)Cc1cc(C(=O)Nc2ccc(F)cc2F)no1	Pf growth 96h inconclusive, CHX counter 56, Shiga inhibitor 90
CCCc1cc(-c2nc(-c3ccc(Br)cc3)cs2)ccn1	CHX counter 22
COc1ccc(-c2ccc3c(c2)O[C@H](CN(C)C(=O)Nc2ccccc2F)[C@@H](C)CN([C@H](C)CO)S3(=O)=O)cc1	none (no result: Pf growth 96h, CHX counter, Pf growth 48h, HCV inhibitor, Shiga inhibitor)
CN(C(=O)c1cc(-c2ccc3c(c2)OCO3)on1)c1ccccc1	CHX counter 34, Shiga inhibitor 95
Cc1ccc2nc(-c3ccc(NC(=O)CCN4C(=O)c5ccccc5C4=O)cc3)sc2c1	CHX counter 55, Shiga inhibitor 79
N/C(=N\OC(=O)c1ccc(F)cc1)c1ccc(Br)cc1	Pf growth 96h inconclusive, CHX counter 33.0, Shiga inhibitor 70.1
O=C(Nc1ccc(Cl)c(C(F)(F)F)c1)c1ccco1	CHX counter 13, HCV inhibitor inconclusive
O=C(CSc1nnc2ccccn12)NCc1cccs1	Pf growth 96h inconclusive, CHX counter 21, Shiga inhibitor 52 (no result: Pf growth 48h)
COc1ccc(/C=C2\CCC(C3CCCC3)C2=O)cc1OC (stereo unspecified)	CHX counter 36, Shiga inhibitor 49
O=C(O/N=C/c1ccc(Br)cc1)c1ccc(F)cc1	none (no result: Pf growth 96h, CHX counter, Pf growth 48h, Shiga inhibitor)
Cc1cccc(C(C)C)c1NC(=O)c1ccc(COc2ccc3c(C)cc(=O)oc3c2)cc1	Pf growth 96h 9.3µM, Pf growth 48h inconclusive, HCV inhibitor inconclusive
CCC(C)(O)c1[nH]c2ccc(C(=O)OC)cc2c1C (stereo unspecified)	CHX counter 22.4, Shiga inhibitor 33.6
CC1=C(C(=O)N(C(C)C)C(C)C)CC(CC(=O)NCc2ccco2)C(=O)N1Cc1ccccc1 (stereo unspecified)	none (no result: Pf growth 96h, CHX counter, Pf growth 48h, HCV inhibitor, Shiga inhibitor)
CCCCCCCCCCOc1cc2c(=O)c(C(=O)OCC)c[nH]c2cc1OCC	Pf growth 48h 0.0015µM (no result: AMA1-RON2 inh, CHX counter, HCV inhibitor, Shiga inhibitor)
C[C@H](CO)N1C[C@H](C)[C@@H](CN(C)C(=O)NC2CCCCC2)Oc2ccc(NS(C)(=O)=O)cc2C1=O	none (no result: Pf growth 96h, CHX counter, Pf growth 48h, Shiga inhibitor)
Cc1ccc(NC(=O)c2cnccn2)nc1	none
CCc1nn2c(=O)cc(COC(=O)c3cc(Cl)c(OC)c(OC)c3)nc2s1	Pf growth 96h inconclusive, Pf growth 48h 12µM, HCV inhibitor inconclusive (no result: CHX counter, Shiga inhibitor)
Cc1cc(C)c2cc(CN(Cc3ccco3)C(=S)NCC3CCCO3)c(=O)[nH]c2c1 (stereo unspecified)	Pf growth 96h inconclusive, Pf growth 48h 2.1µM, HCV inhibitor inconclusive
Cc1ccccc1NS(=O)(=O)c1ccc(C(=O)NCCCN2CCCC2=O)cc1	Pf growth 48h inconclusive (no result: CHX counter, Shiga inhibitor)
